According to PubChem BioAssay (Tox21):
Where “and” joins values, the source holds several entries; their conditions need not be identical. Equal entries are not always repeated. Inconclusive results are not listed. Entries that show only a call come without a potency. Where a structure was tested more than once in an assay, its records may differ in their call. Calls of active or inactive are those of the source. Calls come from the whole dose curve.

assay: qHTS assay to identify small molecule agonists of the AP-1 signaling pathway - cell viability counter screen (AID 1159525); settings: ME-180 (cervical carcinoma) AP-1-bla cells viability, ATP luminescence, 5 h; series mostly up to 76.8 µM; viability change, negative = cytotoxic: at the top concentration; note: nearly all actives have a fitted effect of over 55% in size
Description: National Center for Advancing Translational Sciences [NCATS]
NIH Chemical Genomics Center [NCGC]
U.S. Environmental Protection Agency [EPA]
National Institutes of Environmental Health Sciences [NIEHS]
National Toxicology Program [NTP]
U.S. Food and Drug Administration [FDA]
Activator protein-1 (AP-1), a transcription factor, plays an important role in tumor genesis by regulating genes involved in cell proliferation, differentiation, apoptosis, and angiogenesis. AP-1 activity is induced by a complex network of signaling pathways that involves extracellular signals, such as growth factors. The AP-1 protein complex formed from c-Fos and c-Jun binding to the AP-1 response element results in transcriptional activation of genes containing such elements within their promoter.
Low molecular weight molecules have been discovered and developed to modulate various components of these signaling pathways, for example, MAP kinase inhibitors. However, many points of pathway modulation remain untested due to the lack of chemical probes making this signaling locus of general interest.
Using a beta-lactamase reporter-gene under control of the AP-1 response element, a cell-based assay [CellSensor(TM) AP-1-bla ME-180 developed by Invitrogen Corp.] was used to measure EGF-induced signaling. The Tox21 10K library compounds were measured for their ability to positively modulate the action of EC50 EGF on reporter gene activity. Compounds were screened in a 15-pt titration series in 1536-well format. The cytotoxicity of the Tox21 compound library against this cell line was tested in parallel by measuring the intra cellular ATP content in the same wells.
Tox21 Assay Protocol Summary:
2500 cells/5uL in Opti-MEM medium containing 0.5% dialyzed FBS, 0.1 mM NEAA, 1 mM sodium pyruvate and 10 mM HEPES was dispensed into 1536-well black wall/clear bottom plates using a Multidrop dispenser and cells were cultured at 37 degrees Celsius overnight. Next day 23 nL of compounds dissolved in DMSO, positive controls or DMSO were delivered to each well using a pin tool. The plates were incubated at 37 degrees Celsius for 5 hours. 1 uL of LiveBLAzerTM B/G FRET substrate (Solution A+B+C+D) was added to each well using a Flying Reagent Dispenser. After incubated at room temperature for 2.5 hours the plates were measured on an EnVision plate reader at Excitation 405nm, Emission1=460nm and Emission 2=530nm. The %Activity was determined from the ratio of 460nm/530nm.
After the plates were read for Beta-Lactamase assay on Envision; 3 ul Cell Titer Glo (Promega) was added to measure the cytotoxicity and the plates were then incubated at RT in dark for 30 min. The luminescence was read on ViewLux (Perkin Elmer, Shelton, CT) using 6 sec exposure. ViewLux data was expressed as relative luminescence units.
For primary data analysis, raw plate reads for each titration point were first normalized relative to […] EGF control (100%) and DMSO only wells (basal, 0%).
For primary data analysis for viability assay, raw plate reads for each titration point were first normalized Tetra n-octyl ammonium bromide control (-100%) and DMSO (control, 100%).
Potency is the fitted concentration of half-maximal effect.

| SMILES | Potency | viability change, negative = cytotoxic |
| --- | --- | --- |
| CC(C)CON=O | inactive | – |
| Brc1ccc(Br)cc1 | inactive | – |
| COP(=S)(OC)SCn1nnc2ccccc2c1=O | inactive | – |
| CC(C)(c1ccccc1)c1ccc(O)c(C(C)(C)c2ccccc2)c1 | 12.2 µM (active) and 21.9 µM (active) | – |
| COP(=S)(OC)Oc1ccc(S(=O)(=O)N(C)C)cc1 | inactive | – |
| O=[N+]([O-])/N=C1\NCCN1Cc1ccc(Cl)nc1 | inactive | – |
| C=CC(=O)OCC(CC)(COC(=O)C=C)COC(=O)C=C | inactive | – |
| O=C1Nc2ccc(Cl)cc2C(c2ccccc2)=NC1O (stereo not given) | inactive | – |
| CCC[CH2][Sn]([Cl])([CH2]CCC)[CH2]CCC | 873 nM (active) and 1.74 µM (active) | – |
| CCOP(=O)(OCC)OCC | inactive | – |
| Clc1ccccc1-c1nnc(-c2ccccc2Cl)nn1 | inactive | – |
| CC(C)(O)C#N | inactive | – |
| CCOC(=O)c1ccccc1N | inactive | – |
| CC(C)Nc1ccc(Nc2ccccc2)cc1 | 43.5 µM (active) and 54.9 µM (active) | – |
| C[C@]12CCC(=O)C=C1CC[C@@H]1[C@@H]2CC[C@@]2(C)[C@H]1CC[C@]2(C)O | inactive | – |
| O=NN1CCOCC1 | inactive | – |
| c1ccc(C2CO2)cc1 (stereo not given) | inactive | – |
| CCOP(=S)(OCC)SCSC(C)(C)C | – | 1.87% (inactive) |
| Clc1cccc(C(Cl)(Cl)Cl)n1 | inactive | – |
| C[C@]12CC[C@H]3[C@@H](CCC4=CC(=O)CC[C@@H]43)[C@@H]1CC[C@@H]2O | inactive | – |

| SMILES | Potency | viability change, negative = cytotoxic |
| --- | --- | --- |
| CC(C)(c1ccc(OCC2CO2)cc1)c1ccc(OCC2CO2)cc1 (stereo not given) | inactive | – |
| CC1=C(C(=O)Nc2ccccc2)SCCO1 | inactive | – |
| CC1(C)C(C(=O)OC(C#N)c2cccc(Oc3ccccc3)c2)C1(C)C (stereo not given) | inactive | – |
| CCOS(=O)(=O)OCC | inactive | – |
| CC(C)(C#N)N=NC(C)(C)C#N | inactive | – |
| N#CC(c1ccccc1)c1ccccc1 | inactive | – |
| CCOP(=S)(OCC)OP(=S)(OCC)OCC | inactive | – |
| O=C(O)CF | inactive | – |
| ClC(Cl)=C(Cl)C(Cl)=C(Cl)Cl | inactive | – |
| COC(=O)Nc1nc2ccccc2[nH]1 | inactive | – |
| Nc1ccc([N+](=O)[O-])cc1N | 34.7 µM (active) and inactive | – |
| CCCCSP(=O)(SCCCC)SCCCC | inactive | – |
| N#CCCCCC#N | inactive | – |
| CC(C)=CC1C(C(=O)OCN2C(=O)C3=C(CCCC3)C2=O)C1(C)C (stereo not given) | inactive | – |
| OCCOCCO | inactive | – |
| Cl | inactive | – |
| CN(C)P(=O)(N(C)C)N(C)C | inactive | – |
| CCC(=O)Nc1ccc(Cl)c(Cl)c1 | inactive | – |
| CN(C)c1nc(=O)n(C2CCCCC2)c(=O)n1C | inactive | – |
| COP(=O)(NC(C)=O)SC (stereo not given) | inactive | – |
